40 molecules from PubChem BioAssay (EPA / NIEHS) can be followed below.

Calls of active or inactive are those of the source. The calls were made as follows: active = hit-call score of the fitted dose curve at least 0.9, where 1 is the maximum; inconclusive = response in the unintended direction; inactive = score below 0.9.

For this assay, the target named is Peroxisome proliferator-activated receptor gamma (Homo sapiens) (UniProt P37231). The assay can be described thus: OT_PPARg_PPARgSRC1_1440: Odyssey Thera (OT) 24-hour Protein-Complementation Assay for Peroxisome Proliferator-activated Receptor Gamma/ SRC-1 Co-activator (AID 2283388).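 Also: nuclear to cytoplasmic ratio of reconstituted Venus YFP fluorescence in fixed imaged cells.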 On the procedure: OT_PPARg_PPARgSRC1_1440 is a cell-based assay that uses HEK293T, a human kidney cell line, with measurements taken at 24 hours after chemical dosing in a 384-well plate.OT_PPARg_PPARgSRC1_1440 is one of one assay component(s) measured or calculated from the OT_PPARg_PPARgSRC1_1440 assay. It is designed to make measurements of protein fragment complementation, a form of binding reporter, as detected with fluorescence intensity signals by Protein-fragment Complementation technology.Data from the assay component OT_PPARg_PPARgSRC1_1440 was analyzed into 1 assay endpoint. This assay endpoint, OT_PPARg_PPARgSRC1_1440, was analyzed in the positive analysis fitting direction relative to DMSO as the negative control and baseline of activity. Using a type of binding reporter, measures of receptor for gain-of-signal activity can be used to understand the binding at the pathway-level as they relate to the gene PPARG. Furthermore, this assay endpoint can be referred to as a primary readout, because the performed assay has only produced 1 assay endpoint. To generalize the intended target to other relatable targets, this assay endpoint is annotated to the nuclear receptor intended target family, where the subfamily is non-steroidal.
Peroxisome proliferator-activated receptor gamma (Homo sapiens), sequence (P37231 whole entry, looked up, the tested form may be a part): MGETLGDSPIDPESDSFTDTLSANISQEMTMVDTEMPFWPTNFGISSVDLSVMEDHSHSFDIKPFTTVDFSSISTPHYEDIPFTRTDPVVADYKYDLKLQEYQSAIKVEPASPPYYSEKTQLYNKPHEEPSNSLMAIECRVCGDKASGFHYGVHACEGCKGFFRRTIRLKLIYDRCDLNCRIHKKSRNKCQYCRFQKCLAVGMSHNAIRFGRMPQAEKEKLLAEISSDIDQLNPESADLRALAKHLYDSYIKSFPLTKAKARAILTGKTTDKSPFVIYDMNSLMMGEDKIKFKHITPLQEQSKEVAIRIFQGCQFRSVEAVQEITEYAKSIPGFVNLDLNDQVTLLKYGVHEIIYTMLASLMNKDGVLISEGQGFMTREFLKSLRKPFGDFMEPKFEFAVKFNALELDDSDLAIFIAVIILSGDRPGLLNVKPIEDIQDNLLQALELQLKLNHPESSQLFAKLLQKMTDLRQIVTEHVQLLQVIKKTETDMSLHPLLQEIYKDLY
The OT PPARg/SRC-1 assay assessed receptor-chemical interactions using a rapidly maturing, intensely fluorescent mutant of YFP known as Venus, rationally dissected into two separate fragments. The fragments were obtained as follows: first, fragments coding for YFP1 and YFP2 (corresponding to amino acid residues 1-158 and 159-239 of the full length YFP, respectively) were generated by oligonucleotide synthesis (Blue Heron Biotechnology), and then PCR mutagenesis was used to generate the mutant fragments IFP1 and IFP2. Fusion constructs were transfected into HEK293T cells with a (Gly4Ser)2 linker between the PPARg/SRC-1 and YFP fragment genes to facilitate complementation when interacting proteins bring fragments into close proximity. The construct is transiently transfected in HEK293T cells 48 hours prior to treatment with test compounds. Cells are seeded into optical quality 384-well poly-D-lysine coated plates in MEM alpha medium (Invitrogen) supplemented with 10 percent FBS (Gemini Bio-Products) 1 percent penicillin and 1 percent streptomycin, and grown in 37C incubator equilibrated to 5 percent CO2. Cells are allowed to adhere for 24 hours prior to treatment with compounds of interest or controls for 24 hours. Cells are fixed in 4 percent formaldehyde and stained with Draq5 (BioStatus) to identify cells and subcellular compartment boundaries prior to signal detection. 8 Images per well were acquired on an Evotec Opera at 2 wavelengths (488 and 635nm), and the ratio of fluorescence in the nucleus relative to fluorescence in the cytoplasm (N/C Ratio) in the 488nm channel was calculated for a minimum of 350 cells per image.
Turning to `CCOC(=O)C(C)(C)Oc1ccc(Cl)cc1`, the result was inactive.
On to `CCCCCCCCCCCCCO`, for which the result was inactive.
In the case of `CCCCCCOCCO` it was “inactive”; in that of `CCCCCCC(=O)OCC`, “inactive”.
Regarding `CN1CCN(Cc2cc(-c3ccc4[nH]c(=O)oc4c3)co2)[C@@H](c2ccc(F)cc2)C1`, the molecule was classed as inactive.
The result for `Cc1ccc(Cl)cc1` reads “inactive”; that for `c1cc(-c2ccncc2)ccn1`, “inactive”.
The result for `COc1cc(S(=O)(=O)O)c(C)cc1N=Nc1c(O)ccc2cc(S(=O)(=O)O)ccc12` reads “inactive”.
With `CC(CO)OC(C)CO` (stereo not given) (tested in a mixture with another compound), the molecule was classed as inactive.
In the case of `COCCOC[C@H](CC1(C(=O)NC2CCC(C(=O)O)CC2)CCCC1)C(=O)Oc1ccc2c(c1)CCC2` (stereo not given in full) it was “inactive”; in that of `CCCCC(CC)COC(=O)CC(C(=O)OCC(CC)CCCC)S(=O)(=O)O` (stereo not given), “inactive”.
In the case of `CCCCCCCCCCCC(=O)OC` it was “inactive”; in that of `Clc1cc(Cl)c(Cl)cc1Cl`, “inactive”.
The result for `CC(C)c1ccc(C(=O)N=C(N)N)cc1S(C)(=O)=O` reads “inactive”.
Take `CNC(=O)[C@H]1O[C@@H](n2cnc3c(NCc4cc(Cl)ccc4OCc4cc(C)no4)ncnc32)[C@H](O)[C@@H]1N`: the outcome was inactive.
The result for `Cc1cccc(C)c1O` reads “inactive”.
The result for `COc1cc(C=O)ccc1O` reads “inactive”; that for `CCCCCCCC=O`, “inactive”; that for `C[Si]1(C)O[Si](C)(C)O[Si](C)(C)O[Si](C)(C)O1`, “inactive”.
For the molecule `CN1CCCC1=O`, the molecule was classed as inactive.
In the case of `CCCCCCCCCCCCCCCC` it was “inactive”; in that of `O=c1[nH]cc(F)c(=O)[nH]1`, “inactive”.
In the case of `O=C(OCCCCCOC(=O)c1ccccc1)c1ccccc1` it was “inactive”; in that of `CC(=O)Oc1ccccc1C(=O)O`, “inactive”; in that of `C=CCc1ccc(O)c(OC)c1`, “inactive”.
In the case of `O=[N+]([O-])C(CO)(CO)CO` it was “inactive”.
Take `FC(F)(F)C(F)(F)C(F)(F)C(F)(F)C(F)(F)C(F)(F)CCI`: the outcome was inactive.
In the case of `CC1=C(/C=C/C(C)=C/C=C/C(C)=C/CO)C(C)(C)CCC1`, the outcome was inactive.
In the case of `CC1(C)NC(=O)NC1=O` it was “inactive”; in that of `COc1ccc(S(=O)(=O)N2C(=O)[C@@](c3ccccc3OC)(N3C[C@H](O)C[C@H]3C(=O)N(C)C)c3cc(Cl)ccc32)c(OC)c1`, “inactive”; in that of `Cc1nc(C)nc(N2C[C@@H](C)N(c3ccnc([C@@H](C)O)n3)[C@@H](C)C2)n1`, “inactive”.
In the case of `Nc1ccccc1N` it was “inactive”.
Take `CCNc1cccc(C)c1`: the molecule was classed as inactive.
In the case of `O=C(N[C@@H](Cc1ccccc1)[C@@H](O)C(=O)N1C[C@@H](O)[C@@H](O)C1)c1cc2cc(Cl)ccc2[nH]1` it was “inactive”.
The result for `Cc1ccc(N(C)C)cc1` reads “inactive”; that for `CCCCCCCCCCO`, “inactive”; that for `Cc1ccc(C(C)C)c(O)c1`, “inactive”.
In the case of `NC(=O)Cn1c(=O)cc(CCN2CCN(c3nccc4sccc34)CC2)c2ccc(F)cc21` it was “inactive”.
Turning to `Cc1ccc(C)c(C)c1`, the outcome was inactive.
The result for `CCCCc1ccc2c(n1)[C@@H](c1ccc(OC)cc1C[C@H](C)C(=O)O)[C@H](C(=O)O)[C@H]2c1ccc2c(c1)OCO2` reads “inactive”.
